Experimental findings from the OligoGym collection are described below.
Note: reference of the scale not given here.

The first assay concerns the target SRSF6. In words: pooled miR-30 sensor sort-seq; sequence = guide strand. The following applies: shRNA.
Turning to TAGATCTGCTTCGAGAATGTGA, the sensor-assay potency score (higher = more potent) is -0.00685.
Same read-out and setting: the result for TTGATCTTGACTTTGAGCGAGA reads -0.415; that for TTGACTTTGAGCGAGATCTAGA, -0.299; that for TTAGATTTGCTCTTTGATCTAG, 0.289.
The same measure, in the same setting: in the case of TAGATTTGCTCTTTGATCTAGA it was 0.174.
The sequence TACTTCGTGACCGTCTTCTAGA showed a sensor-assay potency score (higher = more potent) of -0.126.
Same read-out and setting: in the case of TTTGAGGTCTACTTCGAGGAGG it was -0.608; in that of TTGAGCGAGATCTAGAACGGGA, 0.0866.
Regarding ATTTTTGAGGTCTACTTCGAGG, the sensor-assay potency score (higher = more potent) is -1.54.
Same read-out and setting: in the case of TTGATCGAGAACGTGATCGACC it was -0.727; in that of TTGAAGTAGCTCTTTTTGGTGG, -0.375; in that of TTGATCTAGATTTCCTGCCTTT, 0.199.

The target in the next assay is SRSF7. The assay is described as above. The following applies: shRNA.
Sequence TTCTGAGTGAAGCTGATCTTGA returned a sensor-assay potency score (higher = more potent) of -0.735.
Same read-out and setting: the result for TGCATCTCTAGGATCTTCGAAT reads -1.39.
The same measure, in the same setting: the result for TAAAGGACCATAATAACTGAAA reads -1.16.
Still for that read-out and setting: the result for TTGATCGTCGAGGAGATGCTGA reads -0.317; that for TAGACCTGGATCTTGATCTTGA, -0.00181.
Take TATCAAAACGTGATCTCCGAGG: the sensor-assay potency score (higher = more potent) is -0.606.
Same read-out and setting: the result for TAGATCTTCTGAGTGAAGCTGA reads 0.474; that for TTGATCTTGACCTCGACGGGGA, 0.107.
Regarding TTTCTCGCAATCCATACAGTTC, the sensor-assay potency score (higher = more potent) is -1.
Take TTACCAACATACACCTTGGTTT: the sensor-assay potency score (higher = more potent) was -0.665.
TTTCTAACTCTCCTTTGCCAGC yielded a sensor-assay potency score (higher = more potent) of -1.58.
TAGATCTTGATCGTCGAGGAGA came in with a sensor-assay potency score (higher = more potent) of -0.545.

The next assay has as its target SS18. The assay is described as above. The following applies: shRNA.
Sequence TATTGTAGCAAGGTATACCAAG had a sensor-assay potency score (higher = more potent) of -0.903.
Consider TTGTGTGCAACATCTGCTGATA, for which the sensor-assay potency score (higher = more potent) is -0.703.
Same read-out and setting: in the case of ATTGTCATCCAACATCTTCTGA it was -0.704; in that of TAGAATCTGCTATTGTAGCAAG, -0.645.
Still for that read-out and setting: in the case of TTTGTGTGCAACATCTGCTGAT it was 0.199; in that of TATTGTATTGCTGAGAAGGAGG, -1.18; in that of TTGTCATCCAACATCTTCTGAA, -0.31.
Same read-out and setting: the result for TTGGTTAACTTGACCCATCATT reads -0.57; that for TTTATCTTTATAGCACACCATT, -1.15.
The sequence TTATACACTGAATAAGATGGTT showed a sensor-assay potency score (higher = more potent) of -0.124.
Still for that read-out and setting: the result for TTGTCATCTGATTCTGTACTGG reads -0.29; that for TTTCAGTCTGTAACAGTCCATT, -0.917.
